# Data reported in PubChem BioAssay (Tox21).
# Values without a mark were called inactive. Entries that show only a call come without a potency. Activity calls are given as the source filed them. Calls follow the shape of the full dose curve.
# Assay: G protein-coupled receptor (GPCR) small molecule agonists, calcium flux assay: HEK293 wild type cell line counter screen (AID 1920065)
# Conditions: HEK293 WT calcium flux, fluorescence, agonist mode; series mostly up to 57.6 µM
# Excerpt: U.S. Tox21 Program National Center for Advancing Translational Sciences [NCATS] Division of Preclinical Innovation [DPI] U.S. Environmental Protection Agency [EPA] National Institutes of Environmental Health Sciences [NIEHS] National Toxicology Program [NTP] U.S. Food and Drug Administration [FDA] Assay overview: The increased intracellular calcium release that occurred upon G protein-coupled receptor (GPCR) activation led to the frequent use of calcium flux assays to detect GPCR activation. For the purpose of studying and screening compounds that may activate GPCR, receptor-overexpressing models were typically generated using Hek293 wild-type (WT) cells. In order to eliminate the compounds that may have induced calcium release for non-specific activation, a counter-assay utilizing calcium flux on Hek293 WT cells was performed. The data were formulated in order to serve as a control for any calcium flux detection utilizing Hek293 cells with either GPCR overexpression or gene modification. The procurement of Hek293 WT cells from ATCC. Fluorescence intensity can be utilized to determine the activation of the compound in a calcium flux assay. As a counter control, this cell line was utilized to screen the Tox21 10K compound library.
# Assay Protocol Summary: Hek293 cells were dispensed at 1500cells/4uL/well in 1536-well black wall/clear bottom plates using a multidrop dispenser. After the assay plates were incubated at a 37 C/5% CO2 incubator for 18 hours, 4 uL of Calcium Dye Solution was added to each well. The plates were incubated at 37 C for 1 hour. For agonist mode, 23 nL of compounds dissolved in DMSO, positive control (ATP) or DMSO only was transferred to the assay plate by a pin tool station. The fluorescence intensity in the plates was measured using FDSS 7000EX kinetic plate reader with a filter set of Ex/Em=480/540 for 3 min at 1 sec intervals. Each test compound was measured at 15 concentrations and in triplicates.
# Potency is read from the fitted curve at half-maximal effect.
SMILES,Potency,activation
C/C=C/C=N/NC(=O)c1ccncc1,inactive,–
CC(C)COC(=O)COc1ccc(Cl)cc1Cl,inactive,–
CC1(C)[C@@H](O)CC[C@]2(C)[C@H]3C(=O)C=C4[C@@H]5C[C@@](C)(C(=O)O)CC[C@]5(C)CC[C@@]4(C)[C@]3(C)CC[C@@H]12,inactive,–
O=c1[nH]c2ccc(S(=O)CCN3CCC(Cc4ccc(F)cc4)CC3)cc2o1 (stereo not given),inactive,–
CC(C)n1c(/C=C/[C@@H](O)C[C@@H](O)CC(=O)O)c(-c2ccc(F)cc2)c2ccccc21,inactive,–
O=[N+]([O-])c1ccc(NCCO)c(OCCO)c1,inactive,–
CN(C(=O)CN(CCO)CC(=O)N(C)C(C)(C)Cc1ccccc1)C(C)(C)Cc1ccccc1,inactive,–
CCCCCCCCCCC[C@@H](C[C@@H]1OC(=O)[C@H]1CCCCCC)OC(=O)[C@H](CC(C)C)NC=O,inactive,–
COC(Cc1ccccc1)OC,inactive,–
[O-][n+]1ccccc1SSc1cccc[n+]1[O-],4.65 µM (active),–
CCCC(=O)OC/C=C(\C)CCC=C(C)C,inactive,–
CC(CC=O)c1ccccc1 (stereo not given),inactive,–
Nc1c(I)cc(I)c(C(=O)N(CCC(=O)O)c2ccccc2)c1I,inactive,–
CCCCCOC(=O)CCCCC,inactive,–
O=S1(=O)N=C(O)c2ccccc21,inactive,–
CCCCCCC(C)Nc1ccc(Nc2ccccc2)cc1 (stereo not given),inactive,–
CC(C)=CC=O,inactive,–
CCCCC/C=C\C=C\C(=O)OCC,inactive,–
Nc1ccc(N=Nc2ccc(N)cc2)cc1,inactive,–
Cc1nc([N+](=O)[O-])cn1-c1ccc([N+](=O)[O-])cc1,inactive,–

SMILES,Potency,activation
CCCCCCCC/C=C\CCCCCCCC(=O)OC(CO)CO,inactive,–
COc1cc(C(=O)NC2CCN(C)CC2)ccc1Nc1ncc2c(n1)N(C1CCCC1)CC(F)(F)C(=O)N2C,inactive,–
NC(=O)c1ccccc1C(N)=O,inactive,–
O=C(Nc1ccc(C(=O)O)c(O)c1)c1ccccc1,inactive,–
CC1(COc2ccc(CC3SC(=O)NC3=O)cc2)CCCCC1 (stereo not given),inactive,–
CCOc1ccc2nc(N)sc2c1,inactive,–
CCN(CC)c1ccc(C(=C2C=CC(=[N+](CC)CC)C=C2)c2cc(S(=O)(=O)O)ccc2S(=O)(=O)[O-])cc1,inactive,–
CCOC(=O)COC(=O)c1cc(Oc2ccc(C(F)(F)F)cc2Cl)ccc1[N+](=O)[O-],inactive,–
CCCCC[Si](OCC)(OCC)OCC,inactive,–
COP(=O)(O)OP(=O)(O)OC,inactive,–
CC(=O)OCC(CCn1cnc2cnc(N)nc21)COC(C)=O,inactive,–
CC(C)(C(=O)O)c1ccc(C(O)CCCN2CCC(C(O)(c3ccccc3)c3ccccc3)CC2)cc1 (stereo not given),inactive,–
Cc1ccc(C(=O)O)cc1[N+](=O)[O-],inactive,–
C=C(C)C(=O)OCCOCCOCCOCCOC(=O)C(=C)C,inactive,–
C[C@@H]1CN(c2c(F)c(F)c3c(=O)c(C(=O)O)cn(C4CC4)c3c2F)C[C@H](C)N1,–,-1.01% [at 11.8 µM]
[Ca+2],inactive,–
CCCCc1oc2ccccc2c1C(=O)c1cc(I)c(OCCN(CC)CC)c(I)c1,inactive,–
O=Cc1cc(O)ccc1Br,inactive,–
COC(=O)C(C)=O,inactive,–
C=C(C)C(=O)OCCOc1ccccc1,inactive,–
